The values below come from publication PMC7862700, “An all-to-all approach to the identification of sequence-specific readers for epigenetic DNA modifications on cytosine”.

Test in all cases: DAPPL (digital affinity profiling via proximity ligation, sequencing); 10 mM Tris-HCl pH 7.5, 50 mM NaCl, 1 mM DTT, 4% glycerol, room temperature, 30 min; GST-TFs on glutathione beads, 16-mer random dsDNA library, 0.1% formaldehyde crosslink after washing; high values mean tight binding
Conditions in all cases: protein: recombinant; tags: N-terminal GST; dsDNA, one strand shown

The target in test [1] is T1, ERF (Homo sapiens, UniProt P50548 1-548).
T1 sequence: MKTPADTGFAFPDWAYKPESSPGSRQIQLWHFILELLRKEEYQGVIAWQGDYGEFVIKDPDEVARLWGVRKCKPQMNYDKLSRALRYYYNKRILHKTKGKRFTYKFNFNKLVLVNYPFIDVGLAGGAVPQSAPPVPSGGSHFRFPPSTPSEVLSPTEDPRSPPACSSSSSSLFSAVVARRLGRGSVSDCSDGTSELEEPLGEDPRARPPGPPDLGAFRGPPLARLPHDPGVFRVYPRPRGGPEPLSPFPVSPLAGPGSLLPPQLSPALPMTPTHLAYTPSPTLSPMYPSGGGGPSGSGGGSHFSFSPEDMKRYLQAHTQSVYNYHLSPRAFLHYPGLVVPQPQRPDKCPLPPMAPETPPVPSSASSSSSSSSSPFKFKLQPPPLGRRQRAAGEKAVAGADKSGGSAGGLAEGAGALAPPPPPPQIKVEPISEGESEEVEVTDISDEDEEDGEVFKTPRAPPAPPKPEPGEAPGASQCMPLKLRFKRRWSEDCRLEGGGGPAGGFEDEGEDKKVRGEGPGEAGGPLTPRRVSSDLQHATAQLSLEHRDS
The method, boiled down:
(§1)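 Binding signal is each hexamer's read frequency for a factor divided by its frequency in the tag-only sample. The factors were GST-fused human transcription factors from yeast, captured on glutathione beads, DNA-barcoded and pooled with that sample. Pools were incubated with 200 nmole of a random double-stranded 16-mer DNA library in Tris/NaCl/DTT/glycerol buffer at room temperature for 30 min, then washed, crosslinked with 0.1% formaldehyde, proximity-ligated with BsaI/T4 ligase (1 h, 37 °C), PCR-amplified and sequenced on an Illumina NextSeq500.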

In test [2] the target is T2, ETV3L (Homo sapiens, UniProt Q6ZN32 1-361).
T2 sequence: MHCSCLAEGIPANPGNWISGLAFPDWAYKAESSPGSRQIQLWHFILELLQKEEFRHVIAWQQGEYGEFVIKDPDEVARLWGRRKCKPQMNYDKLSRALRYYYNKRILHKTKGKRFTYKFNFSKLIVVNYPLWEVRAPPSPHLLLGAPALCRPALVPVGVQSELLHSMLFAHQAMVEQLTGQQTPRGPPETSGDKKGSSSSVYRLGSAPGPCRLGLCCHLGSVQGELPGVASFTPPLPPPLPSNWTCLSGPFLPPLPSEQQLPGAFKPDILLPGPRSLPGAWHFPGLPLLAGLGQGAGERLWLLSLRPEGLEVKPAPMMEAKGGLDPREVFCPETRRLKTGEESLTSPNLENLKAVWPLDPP
The method, boiled down:
as §1

Test [3] deals with T3, ETS2 (Homo sapiens, UniProt P15036 1-469).
T3 sequence: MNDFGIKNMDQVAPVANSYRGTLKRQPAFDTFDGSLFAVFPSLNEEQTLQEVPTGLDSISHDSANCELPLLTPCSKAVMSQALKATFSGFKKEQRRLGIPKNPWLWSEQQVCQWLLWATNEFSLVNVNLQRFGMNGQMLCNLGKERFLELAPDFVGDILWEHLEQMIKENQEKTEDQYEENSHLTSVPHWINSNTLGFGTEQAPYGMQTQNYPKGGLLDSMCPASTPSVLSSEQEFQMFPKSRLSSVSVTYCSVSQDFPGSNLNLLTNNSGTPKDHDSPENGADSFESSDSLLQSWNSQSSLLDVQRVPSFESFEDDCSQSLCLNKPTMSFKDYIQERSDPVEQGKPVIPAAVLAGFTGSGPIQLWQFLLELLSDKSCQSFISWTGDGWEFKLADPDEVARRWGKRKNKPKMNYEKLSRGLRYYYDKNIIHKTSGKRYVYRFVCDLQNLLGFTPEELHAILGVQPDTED
The method, boiled down: as §1

The target of test [4] is T4, SPDEF (Homo sapiens, UniProt O95238 1-335).
T4 sequence: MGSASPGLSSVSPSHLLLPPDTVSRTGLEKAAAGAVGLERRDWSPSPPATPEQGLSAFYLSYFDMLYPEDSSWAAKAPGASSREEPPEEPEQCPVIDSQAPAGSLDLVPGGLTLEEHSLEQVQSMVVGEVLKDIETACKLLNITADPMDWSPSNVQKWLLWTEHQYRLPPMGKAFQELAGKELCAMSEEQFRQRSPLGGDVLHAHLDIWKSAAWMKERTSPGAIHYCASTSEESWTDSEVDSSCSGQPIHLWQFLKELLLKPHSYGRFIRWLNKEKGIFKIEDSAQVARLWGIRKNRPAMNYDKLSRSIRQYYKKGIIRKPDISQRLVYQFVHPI
The method, boiled down: as §1

Test [5] has as its target T5, ETV7 (Homo sapiens, UniProt Q9Y603 1-341).
T5 sequence: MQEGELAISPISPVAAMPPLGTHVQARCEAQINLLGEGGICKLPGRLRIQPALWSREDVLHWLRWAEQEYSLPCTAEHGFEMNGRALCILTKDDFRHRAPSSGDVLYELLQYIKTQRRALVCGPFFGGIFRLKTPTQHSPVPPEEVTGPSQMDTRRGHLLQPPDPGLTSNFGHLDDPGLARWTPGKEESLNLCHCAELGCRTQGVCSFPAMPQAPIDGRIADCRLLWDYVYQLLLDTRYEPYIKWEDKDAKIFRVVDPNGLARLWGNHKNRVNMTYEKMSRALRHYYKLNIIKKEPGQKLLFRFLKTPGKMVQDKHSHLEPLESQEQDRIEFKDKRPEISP
The method, boiled down:
as §1

The target in test [6] is T6, ELF5 (Homo sapiens, UniProt Q9UKW6-2 1-255).
T6 sequence: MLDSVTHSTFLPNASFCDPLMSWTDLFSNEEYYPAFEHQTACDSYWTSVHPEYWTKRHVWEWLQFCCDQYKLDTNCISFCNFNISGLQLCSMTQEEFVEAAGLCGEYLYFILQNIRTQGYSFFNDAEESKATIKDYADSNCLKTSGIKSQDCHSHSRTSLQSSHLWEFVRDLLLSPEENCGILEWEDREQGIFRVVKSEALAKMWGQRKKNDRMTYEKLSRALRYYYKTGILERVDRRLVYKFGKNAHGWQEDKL
The method, boiled down: as §1

Test [7] deals with T7, ETV3 (Homo sapiens, UniProt P41162-2 1-143).
T7 sequence: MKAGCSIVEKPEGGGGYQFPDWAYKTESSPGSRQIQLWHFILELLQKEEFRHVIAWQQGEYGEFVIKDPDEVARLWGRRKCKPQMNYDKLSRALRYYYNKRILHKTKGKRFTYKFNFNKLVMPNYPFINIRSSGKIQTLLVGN
The method, boiled down: as §1

Test [8] has as its target ETV6 (Homo sapiens, UniProt P41212 1-452). The method, boiled down: as §1

Chain of ETV6 (P41212 whole entry): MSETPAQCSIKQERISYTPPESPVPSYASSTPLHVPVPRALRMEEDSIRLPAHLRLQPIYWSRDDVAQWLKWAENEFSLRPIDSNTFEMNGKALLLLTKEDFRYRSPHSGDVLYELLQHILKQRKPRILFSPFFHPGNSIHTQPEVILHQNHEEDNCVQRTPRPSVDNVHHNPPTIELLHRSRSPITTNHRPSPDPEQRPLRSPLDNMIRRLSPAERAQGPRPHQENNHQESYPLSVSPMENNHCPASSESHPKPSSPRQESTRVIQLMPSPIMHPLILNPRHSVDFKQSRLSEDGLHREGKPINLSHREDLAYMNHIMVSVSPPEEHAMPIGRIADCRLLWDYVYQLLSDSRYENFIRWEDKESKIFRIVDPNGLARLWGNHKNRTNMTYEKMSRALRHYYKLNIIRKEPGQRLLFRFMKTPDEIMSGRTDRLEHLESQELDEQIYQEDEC

In the case of CCCGAA, the binding signal in test [1] was 1.48 fold enrichment (6-mer frequency, TF over GST control); in test [2], 1.35 fold enrichment (6-mer frequency, TF over GST control); in test [3] it was 1.37 fold enrichment (6-mer frequency, TF over GST control); in test [4], 1.31 fold enrichment (6-mer frequency, TF over GST control); in test [5], 1.26 fold enrichment (6-mer frequency, TF over GST control); in test [6] it was 1.32 fold enrichment (6-mer frequency, TF over GST control). For the same sequence, the binding signal in test [7] was 1.33 fold enrichment (6-mer frequency, TF over GST control); in test [8], 1.36 fold enrichment (6-mer frequency, TF over GST control).
In the case of CCGCTT, the binding signal in test [1] was 1.77 fold enrichment (6-mer frequency, TF over GST control); in test [2], 1.89 fold enrichment (6-mer frequency, TF over GST control); in test [3], 1.95 fold enrichment (6-mer frequency, TF over GST control); in test [4] it was 1.99 fold enrichment (6-mer frequency, TF over GST control); in test [5], 1.62 fold enrichment (6-mer frequency, TF over GST control); in test [6], 2.05 fold enrichment (6-mer frequency, TF over GST control). Also, the binding signal in test [7] is 1.96 fold enrichment (6-mer frequency, TF over GST control); in test [8] it was 2.17 fold enrichment (6-mer frequency, TF over GST control).
As for ATTCTC, the binding signal in test [1] was 1.22 fold enrichment (6-mer frequency, TF over GST control); in test [2], 1.31 fold enrichment (6-mer frequency, TF over GST control); in test [3] it was 1.19 fold enrichment (6-mer frequency, TF over GST control); in test [4], 1.19 fold enrichment (6-mer frequency, TF over GST control); in test [5], 1.23 fold enrichment (6-mer frequency, TF over GST control); in test [6] it was 1.26 fold enrichment (6-mer frequency, TF over GST control). Further, the binding signal in test [7] was 1.17 fold enrichment (6-mer frequency, TF over GST control); in test [8], 1.23 fold enrichment (6-mer frequency, TF over GST control).
As to TTAAAG, the binding signal was 1.25 fold enrichment (6-mer frequency, TF over GST control) in test [1]; 1.2 fold enrichment (6-mer frequency, TF over GST control) in test [2]; 1.19 fold enrichment (6-mer frequency, TF over GST control) in test [3]; 1.12 fold enrichment (6-mer frequency, TF over GST control) in test [4]; 1.21 fold enrichment (6-mer frequency, TF over GST control) in test [5]; 1.13 fold enrichment (6-mer frequency, TF over GST control) in test [6]. Also, the binding signal is 1.21 fold enrichment (6-mer frequency, TF over GST control) in test [7] and 1.19 fold enrichment (6-mer frequency, TF over GST control) in test [8].
Consider CTATAT, for which the binding signal in test [1] is 1.48 fold enrichment (6-mer frequency, TF over GST control); in test [2] it was 1.4 fold enrichment (6-mer frequency, TF over GST control); in test [3] it was 1.54 fold enrichment (6-mer frequency, TF over GST control); in test [4], 1.51 fold enrichment (6-mer frequency, TF over GST control); in test [5], 1.41 fold enrichment (6-mer frequency, TF over GST control); in test [6] it was 1.4 fold enrichment (6-mer frequency, TF over GST control). The binding signal was 1.5 fold enrichment (6-mer frequency, TF over GST control) in test [7] and 1.43 fold enrichment (6-mer frequency, TF over GST control) in test [8].
Consider TCTCAG, for which the binding signal was 1.26 fold enrichment (6-mer frequency, TF over GST control) in test [1]; 1.26 fold enrichment (6-mer frequency, TF over GST control) in test [2]; 1.37 fold enrichment (6-mer frequency, TF over GST control) in test [3]; 1.33 fold enrichment (6-mer frequency, TF over GST control) in test [4]; 1.26 fold enrichment (6-mer frequency, TF over GST control) in test [5]; 1.31 fold enrichment (6-mer frequency, TF over GST control) in test [6]. The binding signal in test [7] was 1.43 fold enrichment (6-mer frequency, TF over GST control); in test [8], 1.34 fold enrichment (6-mer frequency, TF over GST control).
Turning to CGCTTC, the binding signal was 2.11 fold enrichment (6-mer frequency, TF over GST control) in test [1]; 2.03 fold enrichment (6-mer frequency, TF over GST control) in test [2]; 2.07 fold enrichment (6-mer frequency, TF over GST control) in test [3]; 2 fold enrichment (6-mer frequency, TF over GST control) in test [4]; 1.9 fold enrichment (6-mer frequency, TF over GST control) in test [5]; 2.14 fold enrichment (6-mer frequency, TF over GST control) in test [6]. The binding signal in test [7] was 2.09 fold enrichment (6-mer frequency, TF over GST control); in test [8], 2.35 fold enrichment (6-mer frequency, TF over GST control).
